From PubChem BioAssay (NCATS)
Records with an inconclusive call do not appear. The call rests on the fitted dose curve; in most records, active means well fitted activation curve with a large enough effect; inconclusive means small, poorly fitted or top-dose-only effect; inactive means no such curve, though single readings can be large or run the other way.

What follows are compounds tested against Rap guanine nucleotide exchange factor 3 (Homo sapiens) (UniProt O95398) (assay: Confirmatory qHTS for agonist of cAMP-regulated guanine nucleotide exchange factor 3 (EPAC1) (AID 1645881;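 further: EPAC1 catalysed release of BODIPY-GDP from Rap1B seen as fluorescence loss; 100% = effect of cAMP agonist control; nearly all actives have a fitted effect of over 75% in size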)). Settings: EPAC1 Rap1B BODIPY-GDP exchange fluorescence; series mostly up to 154 µM; activation: at the top concentration.
Sequence of Rap guanine nucleotide exchange factor 3 (Homo sapiens) (O95398 whole entry, looked up): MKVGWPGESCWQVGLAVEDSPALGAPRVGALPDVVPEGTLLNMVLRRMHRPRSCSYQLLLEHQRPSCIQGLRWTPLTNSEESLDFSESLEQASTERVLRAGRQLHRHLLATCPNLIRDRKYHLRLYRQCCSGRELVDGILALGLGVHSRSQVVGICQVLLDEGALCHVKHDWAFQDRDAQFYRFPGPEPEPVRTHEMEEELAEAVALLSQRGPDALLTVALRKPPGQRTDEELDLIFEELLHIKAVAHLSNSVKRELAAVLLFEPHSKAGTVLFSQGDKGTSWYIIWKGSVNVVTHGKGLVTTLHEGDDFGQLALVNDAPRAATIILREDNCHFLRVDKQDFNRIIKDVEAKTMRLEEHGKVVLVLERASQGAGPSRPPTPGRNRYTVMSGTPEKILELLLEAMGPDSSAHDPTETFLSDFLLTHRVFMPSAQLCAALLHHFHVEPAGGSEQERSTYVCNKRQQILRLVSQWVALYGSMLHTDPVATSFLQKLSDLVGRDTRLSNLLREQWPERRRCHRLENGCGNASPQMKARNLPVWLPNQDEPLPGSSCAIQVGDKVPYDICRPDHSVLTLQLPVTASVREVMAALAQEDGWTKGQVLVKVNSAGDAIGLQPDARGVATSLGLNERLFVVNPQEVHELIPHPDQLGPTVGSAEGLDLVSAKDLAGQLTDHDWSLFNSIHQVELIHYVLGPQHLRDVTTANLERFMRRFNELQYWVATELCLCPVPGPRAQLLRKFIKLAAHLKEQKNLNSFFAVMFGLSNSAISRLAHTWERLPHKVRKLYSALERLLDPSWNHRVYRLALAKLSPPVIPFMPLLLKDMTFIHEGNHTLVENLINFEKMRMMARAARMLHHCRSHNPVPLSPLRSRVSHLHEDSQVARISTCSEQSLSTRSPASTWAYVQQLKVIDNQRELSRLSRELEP

activation, inactive:
Cc1ccc(C)c(OC(C)C(=O)Nc2ccc(S(=O)(=O)Nc3nccs3)cc2)c1 (stereo not drawn) 16%
O=C1c2cccc3cc([N+](=O)[O-])cc(c23)C(=O)N1/N=C/c1ccc(O)cc1O -2.15%
CSc1ccccc1C(=O)N(C)C(c1ccccc1)c1ccccc1 13%
ON=C(c1ccccc1)c1ccc2c3c(cccc13)CC2 16.9%
O=[N+]([O-])c1cc(Br)ccc1NS(=O)(=O)c1ccccc1 -2.57%
CCc1nc(Oc2cccc(F)c2)c2oc3ccccc3c2n1 1.64%
COc1ccc(N2Cc3cccc(C(=O)Nc4ccc(C(C)C)cc4)c3C2=O)cc1 -4.12%
Cc1cccc(Nc2nnc(SC/C(O)=C(\C#N)c3nc4ccccc4[nH]3)s2)c1 4.29%
CN(C)c1ccc(-c2[nH][nH]c(=O)c2NC(=O)c2ccccn2)cc1 11.1%
COc1ccc(NC(=O)c2ccco2)cc1NC(=O)C(C)Oc1ccc(Cl)cc1Cl (stereo not drawn) 0.35%
Cc1ccc(Nc2nnc(-c3ccc(C)c(S(N)(=O)=O)c3)c3ccccc23)cc1 4.4%
CC(=O)C(=Cc1ccc(Cl)cc1)C(=O)c1ccccc1 12.4%
C#Cc1ccc([C@@H]2C=C(C(=O)OCC=C)O[C@H](OCc3ccc(CO)cc3)C2)cc1 8.21%
COc1cc(C2CC(=O)Oc3cc(C)c(Br)c(C)c32)cc(OC)c1OC (stereo not drawn) 14.8%
COc1ccc(C(CC(=O)c2ccc(C)cc2)C(C#N)C#N)cc1OC (stereo not drawn) 11.3%
O=C(NCc1ccccc1)C(c1ccccc1)n1c(=O)c(-c2ccco2)nc2ccccc21 (stereo not drawn) 0.384%
Cc1ccc(N=Cc2c(O)c3ccccc3n(C)c2=O)cc1 9.27%
CCOC(=O)C1=CN(Cc2cccc(F)c2)S(=O)(=O)NC1c1ccc(Br)cc1F (stereo not drawn) 9.06%
N#C/C(=C/C1=C(N2CCOCC2)C(=C/c2cccc([N+](=O)[O-])c2)/CC1)C(=O)Nc1ccccc1F -2.51%
Cc1ccc(C)c(-c2ccc(=O)n(Cc3c(F)cccc3Cl)n2)c1 17.2%
CCCCc1ccc(NS(=O)(=O)c2cc3c4c(c2)CC(=O)N4CCC3)cc1 -13%
C/C(=N\NC(=O)c1ccc(O)cc1)c1cccc(NC(=O)c2ccc(Cl)cc2)c1 -21%
Cc1cccc(S(=O)(=O)Nc2ccc(S(=O)(=O)Nc3nccs3)cc2)c1 -4.22%
COc1ccc(CC(=O)NCc2ccc3c(c2)CCN3C(=O)c2ccc(Cl)cc2)cc1OC -1.3%
NC(=O)C1CCN(C(=O)c2ccc3c(=O)n(Cc4cccc(Br)c4)c(=S)[nH]c3c2)CC1 16.6%
O=C1C=C(Nc2cccc3cccnc23)c2ccccc2C1=O 19.8%
O=C(COC(=O)C1(c2ccc(Cl)cc2)CCCC1)NCc1ccco1 16.7%
Cc1ccc(/C=C(\C#N)C(=O)Nc2cccc3ncccc23)o1 0.975%
O=C(CSc1nc(O)cc(=O)n1-c1ccccc1)Nc1nc2ccccc2s1 2.13%
O=C(NCCCN1CCOCC1)c1ccc2c(c1)N(Cc1cccc(Cl)c1)C(=O)c1ccccc1S2 13.9%
CCOC(=O)Cc1cc(=O)n2[nH]c(-c3ccccc3)c(-c3ccccc3)c2n1 12.9%
CCC(=O)NC(c1ccc(OC)cc1)c1c(O)ccc2ccccc12 (stereo not drawn) 10.9%
CN(CCOc1ccc(Br)cc1)C(=O)CNC(=O)c1ccc2ccccc2c1 9.34%
Cc1cccc(NC(=O)CN2C(=O)N/C(=C\c3ccccc3OCc3ccc(C(=O)O)cc3)C2=O)c1 0.753%
CCOC(=O)c1c(C)oc2c1c(C=NCCO)c(O)c1ccccc12 -13.4%
CCOC(=O)c1cc2c(=O)n3ccccc3nc2n(Cc2ccco2)c1=NC(=O)c1c(F)cccc1Cl 29.1%
C[C@H]1CN([C@@H](C)CO)S(=O)(=O)c2ccc(Br)cc2O[C@@H]1CN(C)Cc1cccc(F)c1 2.82%
Cc1ccc(C)c(-c2ccc(=O)n(C(C)C(=O)Nc3ccccc3C(F)(F)F)n2)c1 (stereo not drawn) -14.5%
CCOC(=O)c1ccccc1NC(=O)c1c(C)oc2ncnc(N3CCOCC3)c12 5.48%

The compounds below were run against Rap guanine nucleotide exchange factor 4 (Homo sapiens) (UniProt Q8WZA2) (assay: Confirmatory qHTS for agonist of cAMP-regulated guanine nucleotide exchange factor 4 (EPAC2) (AID 1645884;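 further: nucleotide exchange releases bodipy-GDP from Rap1 and this lowers its fluorescence; on the % scale 0 is the no-effect control and ±100 the full control effect; nearly all actives have a fitted effect of over 65% in size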)). Settings: EPAC2 GEF activity, Rap1B-BODIPY-GDP fluorescence; series mostly up to 154 µM; activation: at the top concentration.
Sequence of Rap guanine nucleotide exchange factor 4 (Homo sapiens) (Q8WZA2 whole entry, looked up): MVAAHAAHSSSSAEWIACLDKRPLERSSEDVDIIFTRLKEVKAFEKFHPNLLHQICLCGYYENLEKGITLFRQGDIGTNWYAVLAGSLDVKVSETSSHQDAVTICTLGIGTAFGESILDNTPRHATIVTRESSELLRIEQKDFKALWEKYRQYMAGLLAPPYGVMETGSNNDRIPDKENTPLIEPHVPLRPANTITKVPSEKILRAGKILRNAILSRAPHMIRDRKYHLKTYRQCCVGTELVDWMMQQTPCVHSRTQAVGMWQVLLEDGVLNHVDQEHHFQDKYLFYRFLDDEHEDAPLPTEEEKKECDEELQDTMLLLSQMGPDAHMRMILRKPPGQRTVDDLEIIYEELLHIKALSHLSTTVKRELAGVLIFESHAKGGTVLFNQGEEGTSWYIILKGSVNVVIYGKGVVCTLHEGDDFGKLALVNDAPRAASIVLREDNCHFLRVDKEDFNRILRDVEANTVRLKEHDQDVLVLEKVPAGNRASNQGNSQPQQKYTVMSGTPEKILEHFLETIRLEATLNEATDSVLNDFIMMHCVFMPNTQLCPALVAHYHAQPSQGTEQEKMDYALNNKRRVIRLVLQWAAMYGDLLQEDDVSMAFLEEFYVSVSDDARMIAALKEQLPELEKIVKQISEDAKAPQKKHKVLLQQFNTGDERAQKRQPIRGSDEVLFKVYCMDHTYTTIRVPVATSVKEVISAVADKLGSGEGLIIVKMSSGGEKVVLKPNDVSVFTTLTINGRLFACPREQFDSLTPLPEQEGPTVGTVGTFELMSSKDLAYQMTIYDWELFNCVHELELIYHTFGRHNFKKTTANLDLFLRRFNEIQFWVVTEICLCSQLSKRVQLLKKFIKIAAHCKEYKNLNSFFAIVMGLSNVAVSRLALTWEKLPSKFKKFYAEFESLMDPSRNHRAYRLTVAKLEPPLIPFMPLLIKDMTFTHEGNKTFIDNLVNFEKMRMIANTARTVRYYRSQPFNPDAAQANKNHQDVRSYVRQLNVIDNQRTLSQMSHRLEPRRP

activation, inactive:
Cc1ccc(C)c(OC(C)C(=O)Nc2ccc(S(=O)(=O)Nc3nccs3)cc2)c1 (stereo not drawn) 9.45%
O=C1c2cccc3cc([N+](=O)[O-])cc(c23)C(=O)N1/N=C/c1ccc(O)cc1O 0.191%
CSc1ccccc1C(=O)N(C)C(c1ccccc1)c1ccccc1 5.81%
ON=C(c1ccccc1)c1ccc2c3c(cccc13)CC2 12.6%
O=[N+]([O-])c1cc(Br)ccc1NS(=O)(=O)c1ccccc1 -2.03% [at 17.1 µM, percent relative to cAMP agonist control]
CCc1nc(Oc2cccc(F)c2)c2oc3ccccc3c2n1 -3.44% [at 83.8 µM, percent relative to cAMP agonist control]
COc1ccc(N2Cc3cccc(C(=O)Nc4ccc(C(C)C)cc4)c3C2=O)cc1 -6.79% [at 83.8 µM, percent relative to cAMP agonist control]
Cc1cccc(Nc2nnc(SC/C(O)=C(\C#N)c3nc4ccccc4[nH]3)s2)c1 2.58%
CN(C)c1ccc(-c2[nH][nH]c(=O)c2NC(=O)c2ccccn2)cc1 4.32%
COc1ccc(NC(=O)c2ccco2)cc1NC(=O)C(C)Oc1ccc(Cl)cc1Cl (stereo not drawn) -4.66% [at 83.8 µM, percent relative to cAMP agonist control]
Cc1ccc(Nc2nnc(-c3ccc(C)c(S(N)(=O)=O)c3)c3ccccc23)cc1 -4.37% [at 83.8 µM, percent relative to cAMP agonist control]
CC(=O)C(=Cc1ccc(Cl)cc1)C(=O)c1ccccc1 0.622%
C#Cc1ccc([C@@H]2C=C(C(=O)OCC=C)O[C@H](OCc3ccc(CO)cc3)C2)cc1 -0.524% [at 17.1 µM, percent relative to cAMP agonist control]
COc1cc(C2CC(=O)Oc3cc(C)c(Br)c(C)c32)cc(OC)c1OC (stereo not drawn) 16.3% [at 17.1 µM, percent relative to cAMP agonist control]
COc1ccc(C(CC(=O)c2ccc(C)cc2)C(C#N)C#N)cc1OC (stereo not drawn) 4.71%
O=C(NCc1ccccc1)C(c1ccccc1)n1c(=O)c(-c2ccco2)nc2ccccc21 (stereo not drawn) 3.56% [at 17.1 µM, percent relative to cAMP agonist control]
Cc1ccc(N=Cc2c(O)c3ccccc3n(C)c2=O)cc1 -5.76%
CCOC(=O)C1=CN(Cc2cccc(F)c2)S(=O)(=O)NC1c1ccc(Br)cc1F (stereo not drawn) 11.8%
N#C/C(=C/C1=C(N2CCOCC2)C(=C/c2cccc([N+](=O)[O-])c2)/CC1)C(=O)Nc1ccccc1F 1.67% [at 17.1 µM, percent relative to cAMP agonist control]
Cc1ccc(C)c(-c2ccc(=O)n(Cc3c(F)cccc3Cl)n2)c1 9.05%
CCCCc1ccc(NS(=O)(=O)c2cc3c4c(c2)CC(=O)N4CCC3)cc1 27.2% [at 83.8 µM, percent relative to cAMP agonist control]
C/C(=N\NC(=O)c1ccc(O)cc1)c1cccc(NC(=O)c2ccc(Cl)cc2)c1 -27.9%
Cc1cccc(S(=O)(=O)Nc2ccc(S(=O)(=O)Nc3nccs3)cc2)c1 -6.54%
COc1ccc(CC(=O)NCc2ccc3c(c2)CCN3C(=O)c2ccc(Cl)cc2)cc1OC -26.1% [at 83.8 µM, percent relative to cAMP agonist control]
NC(=O)C1CCN(C(=O)c2ccc3c(=O)n(Cc4cccc(Br)c4)c(=S)[nH]c3c2)CC1 7.22% [at 17.1 µM, percent relative to cAMP agonist control]
O=C1C=C(Nc2cccc3cccnc23)c2ccccc2C1=O 0%
O=C(COC(=O)C1(c2ccc(Cl)cc2)CCCC1)NCc1ccco1 16.2%
Cc1ccc(/C=C(\C#N)C(=O)Nc2cccc3ncccc23)o1 -3.89%
O=C(CSc1nc(O)cc(=O)n1-c1ccccc1)Nc1nc2ccccc2s1 5.69%
O=C(NCCCN1CCOCC1)c1ccc2c(c1)N(Cc1cccc(Cl)c1)C(=O)c1ccccc1S2 14.9% [at 83.8 µM, percent relative to cAMP agonist control]
CCOC(=O)Cc1cc(=O)n2[nH]c(-c3ccccc3)c(-c3ccccc3)c2n1 9.18%
CCC(=O)NC(c1ccc(OC)cc1)c1c(O)ccc2ccccc12 (stereo not drawn) 9.47%
CN(CCOc1ccc(Br)cc1)C(=O)CNC(=O)c1ccc2ccccc2c1 0.226% [at 17.1 µM, percent relative to cAMP agonist control]
Cc1cccc(NC(=O)CN2C(=O)N/C(=C\c3ccccc3OCc3ccc(C(=O)O)cc3)C2=O)c1 -10.1%
CCOC(=O)c1c(C)oc2c1c(C=NCCO)c(O)c1ccccc12 10.2% [at 17.1 µM, percent relative to cAMP agonist control]
CCOC(=O)c1cc2c(=O)n3ccccc3nc2n(Cc2ccco2)c1=NC(=O)c1c(F)cccc1Cl 18.8% [at 83.8 µM, percent relative to cAMP agonist control]
C[C@H]1CN([C@@H](C)CO)S(=O)(=O)c2ccc(Br)cc2O[C@@H]1CN(C)Cc1cccc(F)c1 15% [at 17.1 µM, percent relative to cAMP agonist control]
Cc1ccc(C)c(-c2ccc(=O)n(C(C)C(=O)Nc3ccccc3C(F)(F)F)n2)c1 (stereo not drawn) -22.8% [at 83.8 µM, percent relative to cAMP agonist control]
CCOC(=O)c1ccccc1NC(=O)c1c(C)oc2ncnc(N3CCOCC3)c12 -54.3% [at 83.8 µM, percent relative to cAMP agonist control]
